Compound activity as filed in PubChem.
The list is not random: actives were taken first. Their share in the collection is about 2.7%.
HIV Env fusion: inhibitors of HIV-1 Env-driven cell-cell fusion, primary screen, HeLa-JRFL effector, CEM21 target cells, luciferase. inhibition, % at 12.3 µM. actives 1.1% (n = 360,000);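 active = mean replicate inhibition score of at least 50 and every replicate individually at or above 50; inconclusive = only one of the two criteria met; inactive = mean below 50 and not all replicates reaching 50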;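 also: 0% = plate neutral controls and 100% = maraviroc near 300 nM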
PGC1a acetyl inh: inhibitors of PGC1a acetylation signal, primary screen, cell-based, U2OS, AlphaScreen, inhibitor mode. inhibition, % at 15.6 µM. AlphaScreen anti-acetyl-lysine; with virally co-expressed GCN5 acetyltransferase. actives 0.17% (n = 350,000);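 active = every replicate shows inhibition of at least 40%; inconclusive = mean inhibition at least 40% but some replicate below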;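 also: 0% = neutral control wells and 100% = positive control wells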
EWS-Fli block: EWS/Fli-driven NR0B1 reporter inhibitors, primary screen, A673 cells, NR0B1 luciferase, luminescence, MLPCN library; viability-normalised; inhibition, % at 12.6 µM; actives 0.67% (n = 350,000); AID 651661, 2012;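 active = mean inhibition of at least 50% after viability correction, with every replicate also passing that limit; inconclusive = mean reaches 50% but only one of two replicates passes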;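 also: firefly luciferase signal divided by Alamar Blue viability fluorescence both relative to DMSO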
F508del corr: F508del CFTR correction, initial screen, CFBE line, single point. CFBE cells, YFP halide quenching; stimulated with forskolin plus potentiator P3; % fluorescence drop versus neutral controls. activity (quench increase), % at 7.58 µM. actives 0.36% (n = 350,000). AID 720511, 2013;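 active = mean added fluorescence quench of at least 8% versus neutral control, with both replicates also reaching 8%; inconclusive = only one of the mean or replicate conditions met; inactive = mean below 8% and not both replicates reaching 8%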;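 also: cells transiently co-express mutant CFTR-F508del with the halide-sensitive YFP; corrector assay measuring rescue of mutant channel to the surface after 24 h compound exposure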
GSIS activator: GLuc luminescence reporter in INS-1E cells, primary screen for activators of glucose-dependent secretion of insulin | INS-1E GLuc reporter insulin secretion, 2-3 h | activation, % at 16.6 µM | actives 0.61% (n = 370,000) | AID 743287, 2014;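 active = lowest replicate activation of at least 40%, so every replicate reaches that level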;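 also: 0% = median of neutral control wells and 100% = median of IBMX positive control wells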
PAX8 reporter: inhibitors of PAX8-driven TPO luciferase reporter, primary screen, RMG-I cells, single concentration; SteadyGlo, 24 h; inhibition, % at 12.6 µM; actives 1.2% (n = 360,000);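 active = mean replicate inhibition at least 60% with every replicate also reaching 60%; inconclusive = only one of the two criteria is met; inactive = mean below 60% and not all replicates reaching 60%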;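 also: luciferase light reporting Pax8 driven TPO promoter activity; plate controls were median of neutral control wells for no effect and mitoxantrone controls for full effect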
Numbers without * were called inactive; ? = inconclusive; . = not tested or not shown; [ ] = another dose, or the depositor's remark.

SMILES | HIV Env fusion | PGC1a acetyl inh | EWS-Fli block | F508del corr | GSIS activator | PAX8 reporter
COc1ccc([Si](C)(C)[C@H]2[C@H](CCO)O[C@@]3(C(=O)N(Cc4ccc(NC(C)=O)cc4)c4ccccc43)[C@@H]2C)cc1 | 10[16.7 µM] | 3 | -20 | 3 | . | 111*
Cc1ccc2nc(-c3ccc(NC(=O)COC(=O)c4ccco4)cc3)sc2c1 | -126 | . | . | . | 91* | -38
C[C@@H]1CN([C@@H](C)CO)C(=O)Cc2cc(NC(=O)Nc3ccc4c(c3)OCO4)ccc2O[C@H]1CN(C)Cc1ccc(Cl)c(Cl)c1 | 57*[16.7 µM] | 2 | 5 | -3 | -9 | 16
COc1cc(C2CC(=O)Oc3cc4c(cc32)OCO4)cc(OC)c1OC (configuration not stated) | 20 | 5 | -10 | -2 | 28 | -21
Cc1ccc(-c2noc(CSc3nnc(-c4ccncc4)n3-c3ccc(C)cc3)n2)cc1 | 48 | -1 | . | . | -25 | .
O=C(C[C@@H]1C[C@@H]2c3cc(NC(=O)C4CCC4)ccc3O[C@@H]2[C@H](CO)O1)NCc1ccc2c(c1)OCO2 | 27[16.7 µM] | 5 | 4 | -4 | 7 | -3
Cc1ccc2nc(SCC(=O)c3c(N)n(C)c(=O)n(C)c3=O)[nH]c2c1 | 0 | . | 54* | -6 | -14 | 9
c1cc2c(cc1C1=Nn3c(nnc3C3CCCCC3)SC1)OCO2 | 39 | -3 | . | . | . | .
Cc1noc(C)c1NC(=O)Nc1ccc2c(c1)C(=O)N([C@H](C)CO)C[C@@H](C)[C@@H](CN(C)C(=O)NC1CCCCC1)O2 | -2[16.7 µM] | 0 | -13 | 1 | 7 | .
COc1ccc([C@@H]2[C@@H]3C(=O)N(C(C)(C)C)C(=O)[C@@H]3[C@]3(Cc4ccc(Cl)cc4)C(=O)N(c4ccc(C)cc4)C(=O)N23)cc1 | 29 | . | 12 | 2 | -8 | -16
CCCCCn1c(C(C)NC(=O)CCC)nc2ccccc21 (configuration not stated) | 74* | . | 0 | 2 | . | -2
C[C@H]1CN([C@@H](C)CO)C(=O)Cc2cc(NC(=O)Cn3cnnn3)ccc2O[C@H]1CN(C)Cc1ccc(C(F)(F)F)cc1 | 92*[16.7 µM] | -3 | 2 | 5 | -8 | -53
COc1ccccc1-c1cc(C(F)(F)F)nc(S(=O)(=O)CCCC(=O)O)n1 | 24 | -5 | . | . | -3 | .
C[C@H]1CCCCO[C@H](CN(C)Cc2ccc3c(c2)OCO3)[C@@H](C)CN([C@@H](C)CO)C(=O)c2cc(NC(=O)Nc3ccc(C(F)(F)F)cc3)ccc2O1 | ? | 79* | 75* | -2 | 9 | 67*
C[C@H]1CN([C@@H](C)CO)C(=O)Cc2cc(NC(=O)Nc3ccccc3)ccc2O[C@H]1CN(C)Cc1ccc(Cl)c(Cl)c1 | 46[16.7 µM] | -8 | 1 | -3 | -40 | 50
CC(=O)c1c(C)[nH]c(C(=O)OCC(=O)Nc2ccc(C)cc2[N+](=O)[O-])c1C | 88* | . | . | . | -20 | 19
CCOC1=C2[C@@H](CN(S(=O)(=O)c3ccccc3C)[C@H]2c2ccc(Cl)cc2)[C@H]2C(=O)NC(=O)[C@H]2C1 | 79* | -9 | 11 | 3 | -7 | 0
COc1cc(C2C3=C(COC3=O)Oc3cc4c(cc32)OCO4)cc(OC)c1O (configuration not stated) | 31 | . | 57* | . | . | 90*
CC(C)NC(=O)Nc1ccc2c(c1)CC(=O)N([C@H](C)CO)C[C@H](C)[C@H](CN(C)S(=O)(=O)c1cccs1)O2 | 60*[16.7 µM] | 10 | -8 | 1 | -11 | -28
CO[C@@H]1CN(C)C(=O)c2ccc(NC(=O)C3CCOCC3)cc2OC[C@H](C)N(C)C[C@@H]1C | -3[16.7 µM] | 4 | -2 | 0 | 10 | -8
COc1ccc2cc1Oc1ccc(cc1)C[C@H]1c3cc(c(OC)cc3CCN1C)Oc1c(OC)c(OC)cc3c1[C@H](C2)N(C)CC3 | -42 | -42 | 57* | 0 | . | 39
COc1cccc(S(=O)(=O)N(C)C[C@H]2Oc3cc(C#CCN(C)C)ccc3S(=O)(=O)N([C@H](C)CO)C[C@@H]2C)c1 | 0[16.7 µM] | -14 | 28 | -4 | -17 | .
COCCOC(=O)C1=C(C)NC(SCC(=O)NC(C)(C)C)=C(C#N)C1c1ccco1 (configuration not stated) | 3 | 5 | -1 | 2 | . | -3
O=C1C=C(N2CCOCC2)c2ccccc2C1=O | 65* | . | 49 | -8 | -15 | 74*
CCCc1nc(SC2CCCC2)c2c(=O)n(C)c(=O)n(C)c2n1 | 1 | . | 10 | 8.1* | 7 | 0
SMILES | HIV Env fusion | PGC1a acetyl inh | EWS-Fli block | F508del corr | GSIS activator | PAX8 reporter
COc1cccc(C(=O)Nc2ccc3c(c2)C(=O)N(C)C[C@@H](OC)[C@H](C)CN(CCc2ccccc2)[C@H](C)CO3)c1 | 39[16.7 µM] | 7 | 11 | 3 | -50 | 71*
CCN(CC)C(=O)[C@H]1C[C@H](CC(=O)NCc2cccc(C(F)(F)F)c2)C(=O)N2CCc3c([nH]c4ccc(Cl)cc34)[C@]12C | -17 | -3 | 22 | 3 | -8 | 76*
COc1cc2cc(c1Cl)N(C)C(=O)CC(OC(=O)C(C)N(C)C(C)=O)C1(C)OC1C(C)C1CC(O)(NC(=O)O1)C(OC)C=CC=C(C)C2 (configuration not stated) | -6 | -27 | 28 | -6 | -17 | 74*
CN(C)C(=O)c1cccc(-c2ccc([C@H]3[C@H](CO)N4CCCCN(C(=O)C5CCC5)C[C@@H]34)cc2)c1 | . | 1 | -15 | 1 | -7 | -29
CC1(Cc2ccc(Cl)cc2)C(=O)Nc2ccc(-c3ccc(F)c(Cl)c3)cc21 (configuration not stated) | 18 | -3 | 2 | -3 | 1 | 18
CCC12C(=O)C(CC)(C(c3ccccc3)=C1c1ccccc1)[C@@H]1C(=O)N(c3ccccc3)C(=O)C12 (some centres not stated) | . | -16 | . | . | -11 | 15
CN1C(=O)c2cc(NC(=O)Cc3ccccc3)ccc2OC[C@@H]2O[C@H](CC(=O)NCc3ccc(Cl)cc3)CC[C@H]21 | 13[16.7 µM] | -8 | -7 | 10* | -10 | 18
CCN(C[C@H]1N[C@@](CC)(C(=O)OC)[C@H]2C(=O)N(C)C(=O)[C@@H]12)S(=O)(=O)c1ccc(OC)cc1 | 20 | 1 | 0 | 1 | 52* | 0
CCCNC(=O)C1(C)CCN(C(=O)c2ccccc2F)C1 (configuration not stated) | 7 | 6 | -3 | 1 | -8 | 1
Cc1ccc(CS(=O)(=O)c2ncc(Cl)c(C(=O)Nc3ccc(OC(F)F)cc3)n2)cc1 | 3 | . | 49 | 4 | 6 | 21
CC(Oc1ccc(F)cc1)C(=O)Nc1nc(-c2ccccn2)cs1 (configuration not stated) | 44 | 8 | 27 | 2 | -3 | 69*
CC(C)C[C@@H](COCc1cccc(C(F)(F)F)c1)N1CCN(C(=O)c2ccc(C(F)(F)F)cc2)CCC1=O | 62* | . | 1 | 4 | -19 | 32
O=C(CC1c2ccccc2Oc2ccccc21)Nc1ccccc1C(F)(F)F | . | . | . | . | 102* | .
